Screening data from PubChem.
SUMO Mot1 rescue = yeast Mot1-301 growth rescue at high temperature, primary screen, SUMOylation pathway inhibitor project, S. cerevisiae, ATP luminescence, 38.5C | growth rescue, % at 18.8 µM | S. cerevisiae Mot1-301 growth rescue; percent above DMSO median, 100 means doubled | hit rate 1% among 320,000 | AID 2716, 2010;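 active means every valid replicate shows activation above 250% relative to neutral control wells; inactive means the rest, any valid replicate at or below 250%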;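 further: OY570 slx delta 5 strain wells were the positive control but not used for scaling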
PKA-R1A activ = activators of PKA-R1A holoenzyme, primary screen, biochemical, fluorescence polarization, Cy5-IP20, bovine R1A, mouse PKAc; cAMP-dependent protein kinase type I-alpha regulatory subunit (Bos taurus) + …; PKA-R1A dissociation; scaled: DMSO 0%, 113 µM cGMP 100%; activation, % at 11.4 µM; hit rate 0.083% among 340,000;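 active means percent activation above the mean of all tested compounds plus 3 SD, cut at about 19% in these data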;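 further: higher means more PKAc released from R1A so a rise in polarization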
MsrA inhibitor = bovine MsrA enzyme inhibitors, primary screen, biochemical, absorbance, HTS; hit rate 0.75% among 360,000; inhibition, % at 15.5 µM; purified bovine MsrA, absorbance read-out; AID 651718, 2012; in the data active means inhibition above about 4.5%;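 further: 0% = vehicle wells with enzyme and 100% = reference inhibitor wells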
PKA-R2B act = activators of PKA-R2B holoenzyme, primary screen, biochemical, fluorescence polarization, Cy5-IP20, human. cAMP-dependent protein kinase catalytic subunit beta (Homo sapiens) + cAMP-dependent …. PKA-R2B holoenzyme dissociation; R2B truncated from residue 108, S112A mutant; 0% DMSO only, 100% 113 µM cGMP. activation, % at 11.4 µM. hit rate 0.079% among 340,000. AID 504700, 2011;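 active means activation above a cutoff set at the mean over all compounds plus 3 SD, cut at about 18% in these data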;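 further: higher means more holoenzyme dissociation and a rise in polarization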
Target sequence (P31323 whole entry, looked up, other chains not shown, the tested form may be a part): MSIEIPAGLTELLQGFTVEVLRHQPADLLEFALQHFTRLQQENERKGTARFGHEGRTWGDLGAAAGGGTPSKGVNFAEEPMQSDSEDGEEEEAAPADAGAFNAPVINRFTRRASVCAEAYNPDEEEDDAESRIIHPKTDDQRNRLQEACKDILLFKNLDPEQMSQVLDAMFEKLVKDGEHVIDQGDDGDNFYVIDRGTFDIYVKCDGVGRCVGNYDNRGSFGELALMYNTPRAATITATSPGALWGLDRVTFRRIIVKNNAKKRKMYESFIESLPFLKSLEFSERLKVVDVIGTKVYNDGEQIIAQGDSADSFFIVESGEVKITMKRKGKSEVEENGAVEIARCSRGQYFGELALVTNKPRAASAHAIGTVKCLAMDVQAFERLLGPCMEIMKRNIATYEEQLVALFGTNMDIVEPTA
bovine MsrA act = bovine MsrA enzyme activators, primary screen, biochemical, absorbance, HTS. Methionine sulfoxide reductase A (Bos taurus). purified bovine MsrA, absorbance read-out. activation, % at 10.6 µM. AID 602163, 2012. hit rate 0.3% among 360,000; in the data active means activation above about 7.5%;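 further: 0% = vehicle and 100% = reference activator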
An asterisk follows results filed as active; . = no result given; + = active, no number; ! = not confirmed by another sample. This is a sample that favours compounds with a hit; in the whole collection about 2% have one here.

SMILES | SUMO Mot1 rescue | PKA-R1A activ | MsrA inhibitor | PKA-R2B act | bovine MsrA act
COc1ccccc1OCCN1CSC(=S)N(C)C1 | + | 7.5 | 1.3 | 2.1 | -3.2
COc1ccc(-c2oc3c(OC)c(OC)c(OC)c(O)c3c(=O)c2OC)cc1OC | + | -17.7 | 1.5 | -5.1 | -2.1
O=C(Nc1ccccc1)c1cc(C2CCCN(C(=O)c3cccs3)C2)on1 (stereo unspecified) | . | . | 0.3 | . | 2.9
CCCCC1(C)OC(=O)C(=Cc2ccc(N(CC)CC)cc2)C(=O)O1 (stereo unspecified) | 1.7 | 3.1 | 5.2* | 1.7 | -5.4
COC(=O)[C@]12C[C@H](CC(=O)NCc3cccc4ccccc34)C(=O)N(Cc3ccccc3)C1=C[C@H](C1CCCC1)O[C@@H]2C | . | . | 0.0 | . | .
O=C(/C=C/c1ccccc1Cl)c1cccnc1 | 274.7* | -6.2 | 0.6 | 1.5 | -1.8
CCOC(=O)c1cc(C)nc(SC)c1C#N | 5.3 | 2.6 | 0.1 | 2.2 | -1.9
N#C/C(=C\c1ccc([N+](=O)[O-])o1)c1nc2ccccc2[nH]1 | 357.0* | . | -1.1 | . | .
CCN1CCCSC1=S | . | . | -0.4 | . | -1.4
NC(=O)[C@H]1CC2(CC(c3cccc(NC(=O)CC(c4ccccc4)c4ccccc4)c3)=NO2)CN1C(=O)CC(c1ccccc1)c1ccccc1 (stereo partly specified) | 355.3* | -0.9 | 0.1 | 3.8 | -5.7
COC(=O)CCc1ccc(O)cc1 | -8.9 | -10.8 | 0.8 | -3.5 | -1.1
COC(=O)c1ccccc1NC(=O)CCS(=O)(=O)c1ccc(Br)s1 | 2.6 | 0.1 | -0.6 | -10.4 | -7.9
O=C(/C=C/c1c(Cl)cccc1Cl)NCCc1ccccc1 | 54.1 | -8.1 | 0.7 | -2.1 | 8.0*
Cc1ccc(C(=O)N2CCC[C@@H]2C(=O)N2CCC[C@H]2C(=O)NCc2ccccc2)cc1C | . | . | -0.6 | . | .
CS(=O)(=O)c1ccc(S(=O)(=O)NCC2CCN(C(=O)C(=O)c3cc4ccccc4o3)CC2)cc1 | . | . | 0.3 | . | .
Cn1nccc1C(=O)NC(=S)Nc1cc(Cl)cc(Cl)c1 | 333.9* | -4.6 | -0.4 | -10.1 | -4.3
C[C@H]1CN([C@@H](C)CO)C(=O)CCCn2nncc2CO[C@H]1CN(C)C(=O)Nc1ccc2c(c1)OCO2 | . | 4.3 | 0.0 | 4.1 | -3.4
Cc1ccc(/C=C(/C#N)C(=O)NC(C)c2ccccc2)o1 (stereo unspecified) | -10.2 | 8.7 | 2.6 | -4.3 | -10.9
O=C(/C=C/c1cccc([N+](=O)[O-])c1)N(c1ccccn1)c1ccccn1 | + | 3.0 | -0.2 | -2.8 | -1.1
CC(CCCN1CCCC1)Nc1ccnc2cc(Cl)ccc12 (stereo unspecified) | . | 10.0 | 4.8* | 2.4 | -1.2
Cn1nc(C(F)(F)F)c(C(=O)Nc2ccc(F)cc2F)c1Oc1cccc(Cl)c1 | 6.6 | 0.8 | 1.1 | -6.7 | -3.2
Cc1[nH]c(=O)[nH]c(=O)c1/C=C/C(=O)O | 853.2* | -5.1 | 1.0 | -1.6 | -4.2
C=CCNC(=S)N/N=C/c1ccc(C)c([N+](=O)[O-])c1 | 19.0 | -6.9 | 1.9 | -8.1 | -9.0
c1ccc(COc2ccc(OCCn3cncn3)cc2)cc1 | 252.2* | 7.9 | 0.1 | 5.0 | -1.5
COc1ccccc1[C@@]1(C)ON(c2ccccc2C(F)(F)F)C1=O | 326.5* | -12.1 | -0.4 | -16.9 | -6.7
CCN(CC)c1ccc(/C=N/n2c(=S)[nH]nc(C)c2=O)cc1 | -17.5 | 8.7 | 4.7* | -2.3 | 2.5
CN(C)/C(=N\S(=O)(=O)c1ccc(F)cc1)c1ccccc1 | 3.8 | 1.6 | 0.1 | -3.8 | -2.9
CCCS(=O)(=O)NC(=O)C1(C)CCN(C(=O)c2oc3ccccc3c2C)C1 (stereo unspecified) | . | . | -1.1 | . | 0.3
